Data reported in the supplement of paper PMC6992640.
± gives the standard deviation of the averaged measurements.

What was measured:
Experiment in all cases: cell viability (% of vehicle); higher = less cytotoxic
Conditions in all cases: 10 µM; 72 h
[1] = system: HCI01 (cells of a triple-negative basal-like breast cancer xenograft)
[2] = system: HCI03 (cells of an ER-positive luminal breast cancer xenograft)
[3] = system: HCI09 (cells of a triple-negative luminal androgen receptor type breast cancer xenograft)
[4] = system: HCI11 (cells of an ER-positive luminal breast cancer xenograft)
[5] = system: HCI13 (cells of an ER-positive luminal breast cancer xenograft)
[6] = system: HCI16 (cells of a triple-negative basal-like breast cancer xenograft)
[7] = system: UCD52 (cells of a triple-negative basal-like breast cancer xenograft)
[8] = system: WHIM2 (cells of a triple-negative basal-like breast cancer xenograft)
[9] = system: WHIM30 (cells of a triple-negative basal-like breast cancer xenograft)
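Note: PDX cells carrying CMV promoter-driven luciferase, viability read as total photon flux per second by IVIS imaging following D-luciferin, vehicle control 0.1% DMSO.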

Structure (SMILES) | cell viability [1] | cell viability [2] | cell viability [3] | cell viability [4] | cell viability [5] | cell viability [6] | cell viability [7] | cell viability [8] | cell viability [9]
O=c1ccc2ccccc2o1 [Coumarin] | 110 ± 15 | 145 | 99.9 ± 6.8 | 95 | 102 ± 7.2 | 128 | 93.3 ± 14 | 113 ± 4.4 | 114 ± 2.5
Cn1nnc2c(C(N)=O)ncn2c1=O [Temozolomide] | 136 ± 12 | 125 | 105 ± 15 | 111 | 122 ± 17 | 136 | 97.8 ± 28 | 117 ± 5.3 | 107 ± 16
CCOC(=O)C(CCc1ccccc1)NC(C)C(=O)N1C(C(=O)O)CC2CCCC21 (stereo unspecified) [Ramipril] | 77.7 ± 49 | 129 | 86.7 ± 4.7 | 91.6 | 115 ± 14 | 106 | 87.6 ± 5.9 | 90.8 ± 9.4 | 99.772 ± 0.035
CC(=O)OC1CCC2(C)C(=CCC3C2CCC2(C)C(c4cccnc4)=CCC32)C1 (stereo unspecified) [Abiraterone acetate] | 96.7 ± 14 | 87.6 | 65.8 ± 28 | 88.7 | 68 ± 12 | 98 | 62.6 ± 1.9 | 95.5 ± 20 | 117 ± 51
CC(=O)O[C@H]1Cc2ccccc2N(C(N)=O)c2ccccc21 [Eslicarbazepine acetate] | 102 ± 12 | 116 | 111 ± 6.7 | 85.7 | 102 ± 11 | 106 | 95.5 ± 1.3 | 102 ± 27 | 94.1 ± 16
N=C(NCCCCCCNC(=N)NC(=N)Nc1ccc(Cl)cc1)NC(=N)Nc1ccc(Cl)cc1 [Chlorhexidine digluconate] | 77.9 ± 12 | 118 | 60.1 ± 19 | 76 | 68.6 ± 2 | 112 | 98.5 ± 24 | 48.8 ± 1.5 | 103 ± 6
Cc1ccc(C2OC(CO)C(O)C(O)C2O)cc1Cc1ccc(-c2ccc(F)cc2)s1 (stereo unspecified) [Canagliflozin] | 114 ± 6.5 | 150 | 55.8 ± 27 | 108 | 77.3 ± 21 | 124 | 76 ± 9.2 | 65.5 ± 51 | 110 ± 5.9
CN(C)CCCOc1nn(Cc2ccccc2)c2ccccc12.Cl [Benzydamine HCl] | 171 ± 76 | 85.4 | 79 ± 16 | 104 | 66.2 ± 11 | 163 | 100.3 ± 0.44 | 116 ± 6.4 | 123 ± 18
COc1ccc(CN(CCN(C)C)c2ccccn2)cc1.O=C(O)/C=C\C(=O)O [Mepyramine maleate] | 93.8 ± 18 | 133 | 88.5 ± 12 | 93.9 | 85.6 ± 8.7 | 107 | 112 ± 8.7 | 94.4 ± 8.4 | 111 ± 6
O=S(=O)([O-])CCSSCCS(=O)(=O)[O-].[Na+].[Na+] [Dimesna] | 111 ± 23 | 150 | 97 ± 6.5 | 103 | 122 ± 15 | 124 | 111 ± 8.6 | 128 ± 9.9 | 125 ± 12
Nc1ccc(S(=O)(=O)c2ccc(N)cc2)cc1 [Dapsone] | 114 ± 18 | 146 | 111 ± 3.1 | 116 | 118 ± 22 | 158 | 116 ± 4.3 | 115 ± 8.2 | 117 ± 10
Cl.c1ccc2c(c1)CCCC2C1=NCCN1 (stereo unspecified) [Tetrahydrozoline HCl] | 114 ± 3.1 | 116 | 97.1 ± 17 | 106 | 86.8 ± 1.9 | 108 | 89.5 ± 2 | 101 ± 21 | 115 ± 2.9
O=c1sn(-c2cccc3ccccc23)c(=O)n1Cc1ccccc1 [Tideglusib] | 119 ± 20 | 114 | 98.2 ± 11 | 96.3 | 95.7 ± 14 | 94.7 | 78.4 ± 1.8 | 86.22 ± 0.6 | 131 ± 9.7
CC(C)(C)NC(=O)NC(C(=O)N1CC2C(C1C(=O)NC(CC1CCC1)C(=O)C(N)=O)C2(C)C)C(C)(C)C (stereo unspecified) [Boceprevir] | 100 ± 19 | 83.8 | 87.2 ± 6.2 | 101 | 72.5 ± 1.2 | 65.1 | 80.1 ± 16 | 80.7 ± 15 | 85.1 ± 8.9
COc1ccccc1OCC(O)CN1CCN(CC(=O)Nc2c(C)cccc2C)CC1 (stereo unspecified) [Ranolazine] | 136 ± 2.8 | 96.3 | 134 ± 75 | 103 | 120 ± 35 | 120 | 89.4 ± 19 | 109 ± 19 | 130 ± 17
Cc1ccc2c(Cl)cc(Cl)c(O)c2n1 [Chlorquinaldol] | 102 ± 27 | 109 | 31.6 ± 15 | 52.7 | 105 ± 17 | 105 | 69.6 ± 16 | 94.2 ± 31 | 94 ± 5.7
NC(=O)NO [Hydroxyurea] | 62.8 ± 36 | 111 | 89.2 ± 7.3 | 90 | 113 ± 11 | 110 | 78.7 ± 4.1 | 96.5 ± 31 | 125 ± 3.9
O=C(O)C=Cc1ccccc1 [Cinnamic acid] | 98.7 ± 32 | 108 | 96 ± 4.4 | 94.3 | 107 ± 15 | 121 | 98.4 ± 12 | 105 ± 15 | 117.9 ± 0.11
CC(O)C1C(=O)N2C(C(=O)O)=C(SC3CNC(CNS(N)(=O)=O)C3)C(C)C12.O (stereo unspecified) [Doripenem Hydrate] | 103 ± 1.4 | 91.1 | 95.9 ± 7 | 84.3 | 84.8 ± 5.9 | 95.3 | 89.1 ± 5.5 | 93.6 ± 7.5 | 109 ± 5.1
